In PubChem BioAssay (NCATS):
Results filed as inconclusive are left out. Entries that show only a call come without a potency. Calls of active or inactive are those of the source. Unless noted, calls follow the shape of the dose curve; as a rule, active = well fitted curve in the direction sought with a large enough effect; inconclusive = small, poorly fitted or top-dose-only effect, or another doubt; inactive = no such curve, though single readings can be large; an effect the other way counts as inactive or inconclusive.

What was measured:
[1] = Validation screen for small molecules that induce DNA re-replication in SW480 colon adenocarcinoma cells (AID 504364); details: DNA re-replication phenotype (high-content imaging); series mostly up to 46.1 µM
Method in brief: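 Hoechst-stained SW480 nuclei, imaged at 405 nm excitation after 48 hr compound exposure, were counted for elevated DNA content as the re-replication signal.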

[2] = biological target: Peptidyl-prolyl cis-trans isomerase NIMA-interacting 1 (Homo sapiens) (UniProt Q13526); assay: qHTS Validation Assay to Find Inhibitors of Pin1 (AID 504536; active = well fitted inhibition curve with a large enough effect in the polarisation, with a control signal flat, not every such curve was filed as active; the % refers to the polarisation); details: Pin1 fluorescence polarization peptide binding assay; series mostly up to 57.5 µM
Method in brief: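 Fluorescence polarization competition: compounds (titration) displace HiFluor-488-labeled Pin1-1b peptide from Pin1 (0.3 uM final) in pH 7.5 HEPES buffer with DTT, 10 min at room temperature; %Activity normalized to no-enzyme wells, curves fitted.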

[3] = biological target: Phosphoglycerate kinase, glycosomal (Trypanosoma brucei brucei) (UniProt P07378); assay: qHTS Validation Assay to Find Inhibitors of Phosphoglycerate Kinase (AID 504547); details: enzymatic PGK inhibition, coupled luminescence read-out; series mostly up to 57.5 µM
Method in brief: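 Luminescence end-point (Kinase-Glo Plus, 10 min) after a 60 min room-temperature coupled reaction. GAPDH at 100nM final supplies 1,3-BPG to PGK. Buffer: 100mM TEA pH 7.6, 5mM MgCl2, 0.01% Tween-20. Wells lacking PGK served as controls.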

[4] = biological target: Ubiquitin carboxyl-terminal hydrolase 1 (Homo sapiens) (UniProt O94782); assay: Inhibitors of USP1/UAF1: Pilot qHTS (AID 504865); details: purified USP1/UAF1, Ub-rhodamine cleavage fluorescence; series mostly up to 114 µM; also: nearly all actives have a fitted effect of over 35% in size; also: potency is read from the fitted curve at half-maximal effect
Method in brief: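 Enzyme-free wells gave the negative control, while test wells held 1nM USP1/UAF1 preincubated with compound for 15 min at room temperature. Ub-Rho at 150nM final started the reaction, and fluorescence at 480/540 nm was recorded kinetically.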

[5] = qHTS for Inhibitors of ATXN expression: Validation of Cytotoxic Assay (AID 588349); details: cytotoxicity counter-screen for ATXN expression inhibitors, cell viability; series mostly up to 57.1 µM
Method in brief: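 Toxicity of test compounds toward HEK293 cells is scored from cellular ATP content measured by CellTiter Glo. Cells receive titrated doses and incubate 72 hr at 37 degrees C beforehand.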

[6] = biological target: Androgen receptor (Homo sapiens) (UniProt P10275); assay: qHTS assay for small molecule antagonists of androgen receptor signaling (AID 588516; active = well fitted curve in the direction sought with a large enough effect in the signal ratio, with a control signal flat, not every such curve was filed as active; the % refers to the signal ratio); details: AR-UAS-bla HEK293, beta-lactamase ratio, antagonist mode, 16 h; series mostly up to 76.8 µM
Method in brief: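 Compounds tested in titration against 10 nM R1881 in AR-responsive bla reporter HEK 293 cells; CCF4 fluorescence (460/530 nm) after 16 h exposure gave IC50 and efficacy.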

Peptidyl-prolyl cis-trans isomerase NIMA-interacting 1 (Homo sapiens), sequence (Q13526 whole entry, looked up): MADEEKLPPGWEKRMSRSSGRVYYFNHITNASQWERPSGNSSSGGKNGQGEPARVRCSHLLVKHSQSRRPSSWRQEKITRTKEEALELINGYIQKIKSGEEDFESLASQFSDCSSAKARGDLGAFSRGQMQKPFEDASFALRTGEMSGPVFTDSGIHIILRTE
Phosphoglycerate kinase, glycosomal (Trypanosoma brucei brucei), sequence (P07378 whole entry, looked up): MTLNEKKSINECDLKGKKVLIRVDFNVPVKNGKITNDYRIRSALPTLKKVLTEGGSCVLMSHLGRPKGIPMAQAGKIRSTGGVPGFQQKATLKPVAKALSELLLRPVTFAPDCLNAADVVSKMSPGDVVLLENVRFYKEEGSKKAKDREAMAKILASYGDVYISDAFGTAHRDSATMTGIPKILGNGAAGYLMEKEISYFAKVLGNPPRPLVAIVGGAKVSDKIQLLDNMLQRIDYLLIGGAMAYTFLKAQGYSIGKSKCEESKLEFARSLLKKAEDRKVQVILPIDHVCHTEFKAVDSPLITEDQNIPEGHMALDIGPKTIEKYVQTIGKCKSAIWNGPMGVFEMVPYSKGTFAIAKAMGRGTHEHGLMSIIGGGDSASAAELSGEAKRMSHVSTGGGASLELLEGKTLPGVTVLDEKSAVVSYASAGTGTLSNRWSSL
Ubiquitin carboxyl-terminal hydrolase 1 (Homo sapiens), sequence (O94782 whole entry, looked up): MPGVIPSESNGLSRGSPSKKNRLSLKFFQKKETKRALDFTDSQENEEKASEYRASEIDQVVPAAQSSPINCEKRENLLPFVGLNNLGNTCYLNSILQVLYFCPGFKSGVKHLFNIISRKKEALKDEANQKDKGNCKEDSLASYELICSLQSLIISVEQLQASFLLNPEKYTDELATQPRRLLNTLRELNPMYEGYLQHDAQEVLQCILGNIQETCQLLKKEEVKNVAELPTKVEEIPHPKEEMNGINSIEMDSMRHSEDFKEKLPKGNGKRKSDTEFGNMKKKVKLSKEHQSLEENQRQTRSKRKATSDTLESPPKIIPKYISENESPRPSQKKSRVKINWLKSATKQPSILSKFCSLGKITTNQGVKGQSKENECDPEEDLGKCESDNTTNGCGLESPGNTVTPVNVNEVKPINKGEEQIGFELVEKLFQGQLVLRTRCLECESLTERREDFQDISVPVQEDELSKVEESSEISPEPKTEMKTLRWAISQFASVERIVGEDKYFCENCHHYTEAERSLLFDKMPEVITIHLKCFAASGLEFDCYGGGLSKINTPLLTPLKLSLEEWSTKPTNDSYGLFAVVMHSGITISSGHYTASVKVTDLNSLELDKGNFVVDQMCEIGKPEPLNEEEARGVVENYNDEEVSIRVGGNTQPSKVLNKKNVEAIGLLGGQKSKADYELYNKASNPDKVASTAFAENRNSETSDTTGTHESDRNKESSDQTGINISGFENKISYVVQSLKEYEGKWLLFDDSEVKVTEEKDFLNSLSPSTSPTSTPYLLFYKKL
Androgen receptor (Homo sapiens), sequence (P10275 whole entry, looked up): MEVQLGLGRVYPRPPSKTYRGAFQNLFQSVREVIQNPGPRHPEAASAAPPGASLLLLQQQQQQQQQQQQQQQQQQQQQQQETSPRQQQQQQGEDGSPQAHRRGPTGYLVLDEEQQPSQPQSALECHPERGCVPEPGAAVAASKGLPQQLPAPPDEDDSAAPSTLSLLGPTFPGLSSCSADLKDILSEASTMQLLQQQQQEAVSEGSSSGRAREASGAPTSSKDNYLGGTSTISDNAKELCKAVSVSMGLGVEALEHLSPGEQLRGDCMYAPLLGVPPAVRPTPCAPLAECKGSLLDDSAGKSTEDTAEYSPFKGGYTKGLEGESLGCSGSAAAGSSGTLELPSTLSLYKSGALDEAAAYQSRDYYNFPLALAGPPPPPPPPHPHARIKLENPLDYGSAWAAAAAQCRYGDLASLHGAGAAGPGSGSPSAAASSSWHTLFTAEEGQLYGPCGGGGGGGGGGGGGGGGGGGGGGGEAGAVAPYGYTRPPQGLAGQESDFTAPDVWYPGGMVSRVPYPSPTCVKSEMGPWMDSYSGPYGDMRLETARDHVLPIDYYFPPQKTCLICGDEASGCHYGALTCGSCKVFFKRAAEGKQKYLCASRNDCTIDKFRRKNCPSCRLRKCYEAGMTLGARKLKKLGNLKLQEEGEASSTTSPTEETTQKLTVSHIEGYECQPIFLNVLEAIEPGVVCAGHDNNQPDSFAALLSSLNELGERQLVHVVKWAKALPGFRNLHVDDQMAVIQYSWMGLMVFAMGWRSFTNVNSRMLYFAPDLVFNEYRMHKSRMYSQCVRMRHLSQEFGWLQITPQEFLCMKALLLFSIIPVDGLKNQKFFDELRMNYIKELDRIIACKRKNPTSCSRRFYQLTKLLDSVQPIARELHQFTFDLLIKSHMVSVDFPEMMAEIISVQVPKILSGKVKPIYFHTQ

SMILES: O=C1CCC(c2ccc(-n3ccnc3)cc2)=NN1
- outcome [1]: inactive
- outcome [2]: inactive
- outcome [3]: inactive
- Potency [4]: inactive
- outcome [5]: inactive

SMILES: CCC(NC(C)C)C(O)c1ccc(O)c(O)c1 (stereo not drawn)
- outcome [1]: inactive
- outcome [2]: inactive
- outcome [3]: inactive
- Potency [4]: inactive
- outcome [5]: inactive

SMILES: CN=C(NC#N)Nc1ccc(C2=NNC(=O)CC2C)cc1 (stereo not drawn)
- outcome [1]: inactive
- Potency [4]: inactive

SMILES: CCCCCCCCCCCCCCCC[N+](C)(C)CCN(Cc1ccc(OC)cc1)c1ncccn1
- Potency [4]: 31.6 µM (active)

SMILES: CNCCC=C1c2ccccc2CCc2ccccc21
- outcome [1]: inactive
- outcome [2]: inactive
- outcome [3]: inactive
- Potency [4]: inactive

SMILES: CC(C)COC(=O)OCN1C(=O)CN(CCN2CC(=O)N(COC(=O)OCC(C)C)C(=O)C2)CC1=O
- outcome [2]: inactive
- outcome [3]: inactive
- Potency [4]: inactive
- outcome [5]: inactive

SMILES: O=C(O)c1cc2cc(Cc3cccnc3)ccc2o1
- outcome [1]: inactive
- outcome [2]: inactive
- outcome [3]: inactive
- Potency [4]: inactive
- outcome [5]: inactive

SMILES: Nc1cc(Cl)c(NC2=NCCN2)c(Cl)c1
- outcome [1]: inactive
- outcome [2]: inactive
- outcome [3]: inactive
- Potency [4]: inactive
- outcome [5]: inactive

SMILES: C[C@]12CC[C@@H]3c4ccc(O)cc4CC[C@H]3[C@@H]1CC[C@@H]2O
- outcome [1]: inactive
- outcome [2]: inactive
- outcome [3]: inactive
- Potency [4]: inactive

SMILES: C1CCc2nnnn2CC1
- outcome [1]: inactive
- outcome [2]: inactive
- outcome [3]: inactive
- Potency [4]: inactive
- outcome [5]: inactive

SMILES: COc1cc(NS(C)(=O)=O)ccc1Nc1c2ccccc2nc2ccccc12
- outcome [1]: inactive
- outcome [2]: inactive
- outcome [3]: inactive

SMILES: CC(=O)O[C@H]1C[C@@H]2CC[C@@H]3[C@H](CC[C@@]4(C)[C@H]3C[C@H]([N+]3(C)CCCCC3)[C@@H]4OC(C)=O)[C@@]2(C)C[C@@H]1[N+]1(C)CCCCC1
- outcome [2]: inactive
- outcome [3]: inactive
- outcome [5]: inactive

SMILES: CN1C2CCC1CC(OC(=O)c1c[nH]c3ccccc13)C2 (stereo not drawn)
- outcome [1]: inactive
- outcome [2]: inactive
- outcome [3]: inactive
- Potency [4]: inactive

SMILES: CCCC1O[C@@H]2C[C@H]3[C@@H]4CCC5=CC(=O)C=C[C@]5(C)[C@H]4[C@@H](O)C[C@]3(C)[C@]2(C(=O)CO)O1 (stereo partly drawn)
- outcome [2]: inactive
- outcome [3]: inactive
- Potency [4]: inactive
- outcome [5]: inactive

SMILES: COc1cc2c(cc1O)CC[C@@H]1[C@@H]2CC[C@]2(C)[C@@H](O)CC[C@@H]12
- outcome [2]: inactive
- outcome [3]: inactive
- Potency [4]: inactive

SMILES: COC(=O)[C@H]1[C@H]2C[C@H]3c4[nH]c5ccccc5c4CCN3C[C@H]2CC[C@@H]1O
- outcome [1]: inactive
- outcome [2]: inactive
- outcome [3]: inactive
- Potency [4]: inactive
- outcome [5]: inactive

SMILES: CC(C)NC[C@@H](O)COc1cccc2ccccc12
- outcome [1]: inactive
- Potency [4]: inactive

SMILES: C[C@@H]1C(=O)NC2=Nc3cccc(Cl)c3CN21
- outcome [1]: inactive
- outcome [2]: inactive
- outcome [3]: inactive
- Potency [4]: inactive
- outcome [5]: inactive

SMILES: COc1cc(-c2ccc(=O)[nH]n2)ccc1OC(F)F
- outcome [1]: inactive
- Potency [4]: inactive

SMILES: CCCCCCCCCCOCC(O)CN (stereo not drawn)
- Potency [4]: inactive

SMILES: N[C@H](CO)C(=O)O
- outcome [1]: inactive
- outcome [2]: inactive
- outcome [3]: inactive
- Potency [4]: inactive
- outcome [5]: inactive

SMILES: Oc1ccc(O)cc1
- outcome [1]: inactive
- outcome [3]: inactive
- Potency [4]: inactive

SMILES: CC1(C)CCC(NC(=O)[C@@H](N)CCC(=O)O)CC1
- outcome [1]: inactive
- outcome [2]: inactive
- outcome [3]: inactive
- Potency [4]: inactive
- outcome [5]: inactive

SMILES: N[C@@H](Cc1cnc[nH]1)C(=O)O
- outcome [1]: inactive
- outcome [2]: inactive
- outcome [3]: inactive
- Potency [4]: inactive
- outcome [5]: inactive

SMILES: C[N+]1(CCCCC[N+]2(C)CCCC2)CCCC1
- outcome [1]: inactive
- outcome [2]: inactive
- outcome [3]: inactive
- Potency [4]: inactive
- outcome [5]: inactive

SMILES: CCCCc1nc(Cl)c(CO)n1Cc1ccc(-c2ccccc2-c2nn[nH]n2)cc1
- Potency [4]: inactive

SMILES: CNCCC(Oc1ccccc1C)c1ccccc1 (stereo not drawn)
- outcome [1]: inactive
- outcome [2]: inactive
- outcome [3]: inactive
- Potency [4]: inactive
- outcome [5]: inactive

SMILES: CC(C)C[C@H]1C(=O)N2CCC[C@H]2[C@]2(O)O[C@](NC(=O)[C@@H]3C=C4c5cccc6[nH]c(Br)c(c56)C[C@H]4N(C)C3)(C(C)C)C(=O)N12
- outcome [3]: inactive

SMILES: CCCn1c(=O)[nH]c(=O)c2[nH]cnc21
- outcome [1]: inactive
- outcome [2]: inactive
- outcome [3]: inactive
- Potency [4]: inactive
- outcome [5]: inactive

SMILES: CC(=O)OCC(=O)[C@@]1(OC(C)=O)[C@@H](C)C[C@H]2[C@@H]3C[C@H](F)C4=CC(=O)C=C[C@]4(C)[C@@]3(F)[C@@H](O)C[C@@]21C
- Potency [4]: inactive

SMILES: CC[C@H](C)C(=O)O[C@H]1CCC=C2C=C[C@H](C)[C@H](CC[C@@H]3C[C@@H](O)CC(=O)O3)[C@H]21
- outcome [2]: inactive
- outcome [3]: inactive
- Potency [4]: inactive
- outcome [5]: inactive

SMILES: CC(CCc1ccccc1)NCC(O)c1ccc(O)c(C(N)=O)c1 (stereo not drawn)
- outcome [1]: inactive
- outcome [2]: inactive
- outcome [3]: inactive
- Potency [4]: inactive

SMILES: Cc1cc(=O)n(-c2ccccc2)n1C
- outcome [6]: inactive

SMILES: CCCCCCc1ccc(O)cc1O
- outcome [6]: inactive
